Outcome and AC50 data for 43 compounds are collected here from PubChem BioAssay (EPA / NIEHS).

The structures appear in SMILES notation. Results filed as inconclusive are left out. Active and inactive are the calls of the source. The calls were made as follows, unless noted: active = hit-call score of the fitted dose curve at least 0.9, where 1 is the maximum; inconclusive = response in the unintended direction; inactive = score below 0.9.

Assay [1] addresses Cellular tumor antigen p53 (Homo sapiens) (UniProt P04637). The assay is described as follows: TOX21_p53_BLA_p2_ratio: Tox21 HCT-116 p53 Agonism Beta-lactamase Assay, Ratio, Phase 2 (AID 2283592). Put shortly:
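Read-out is the blue/green (460/530 nm, 405 nm excitation) ratio after 2 h CCF4-AM loading, fitted as gain versus DMSO. Compounds, pinned at 217-fold dilution from DMSO stocks, stayed 16 h on HCT-116 beta-lactamase reporter cells seeded 5 h earlier.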

Assay [2] shares this target. As to the kind of experiment: TOX21_p53_BLA_p4_ratio: Tox21 HCT-116 p53 Agonism Beta-lactamase Assay, Ratio, Phase 4 (AID 2283601). The gist of the method: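 Signal is the blue/green (460nm/530nm) ratio of cleaved versus uncleaved CCF4-AM substrate, read after 2 h substrate loading. Cells were HCT116 carrying the p53-responsive beta-lactamase reporter, dosed 16 h at 37C, 5% CO2; CellTiter-Glo measured in parallel.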

Assay [3] is described as follows: TOX21_p53_BLA_p3_viability: Viability Assessment in the Tox21 HCT-116 p53 Agonism Beta-lactamase Assay, Phase 3 (AID 2283593).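 Also: cells exposed to compound for 16 h before reading.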 The gist of the method: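 Cellular ATP was quantified by CellTiter-Glo luminescence, read after 30 min at room temperature. Beforehand, HCT116 cells (4000/well) received compound 5 h post-seeding, 217-fold diluted from DMSO, then incubated 16 h at 37C.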

For assay [4], the target named is Cellular tumor antigen p53 (Homo sapiens) (UniProt P04637). The assay is described as follows: TOX21_p53_BLA_p3_ratio: Tox21 HCT-116 p53 Agonism Beta-lactamase Assay, Ratio, Phase 3 (AID 2283596). Put shortly:
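Cells were seeded at 4000/well, rested 5 h at 37C, then dosed with DMSO compound solutions (217-fold dilution) for 16 h. CCF4-AM substrate was loaded for 2 h at room temperature, and the 460/530 nm emission ratio was fitted for gain of signal versus DMSO.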

The nature of assay [5]: TOX21_p53_BLA_p4_viability: Viability Assessment in the Tox21 HCT-116 p53 Agonism Beta-lactamase Assay, Phase 4 (AID 2283597).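 Also: hits lower the luminescence signal meaning cytotoxicity.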 Put shortly:
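Cytotoxicity as reduced cellular ATP (CellTiter-Glo luminescence, 30 min room temperature), measured in the same wells following the CCF4 FRET p53 reading. Human HCT-116 cells received compounds in DMSO (217-fold dilution) for 16 h.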

The target in assay [6] is Cellular tumor antigen p53 (Homo sapiens) (UniProt P04637). The assay is described as follows: TOX21_p53_BLA_p5_ratio: Tox21 HCT-116 p53 Agonism Beta-lactamase Assay, Ratio, Phase 5 (AID 2283599). Put shortly: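 Beta-lactamase reporter ratio (blue 460 nm over green 530 nm, 405 nm excitation) after 2 h CCF4-AM loading, in HCT-116 cells exposed 16 h at 37 C to compounds pinned at 217-fold dilution. Increases relative to DMSO baseline scored.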

Assay [7] in a line: TOX21_p53_BLA_p5_viability: Viability Assessment in the Tox21 HCT-116 p53 Agonism Beta-lactamase Assay, Phase 5 (AID 2283600). The gist of the method:
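Viability came from CellTiter-Glo ATP luminescence, read after 30 min at room temperature. Before this, HCT-116 p53-bla cells (4000/well) had 16 hours of compound exposure at 37C, with DMSO stocks diluted 217-fold on transfer.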

Assay [8] in a line: CCTE_Harrill_HTTr_Viability_MCF7: CCTE's 6-hour Cell Viability Assessment for the High-Throughput Transcriptomics (HTTr) Platform, in MCF-7 cells cultured in DMEM + 10% fetal bovine serum, Harrill Lab (AID 2284010; active = hit-call score of the fitted dose curve at least 0.9, where 1 is the maximum; inactive = score below 0.9). The gist of the method: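 Eight-point concentration series, six-hour exposure. Propidium iodide exclusion imaged to assess membrane integrity as a cytotoxicity readout; bidirectional fitting was done with DMSO as negative control and activity baseline.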

Assay [9] can be described thus: CCTE_Harrill_HTTr_Apoptosis_MCF7: CCTE's 6-hour Apoptosis Assessment for the High-Throughput Transcriptomics (HTTr) Platform, in MCF-7 cells cultured in DMEM + 10% fetal bovine serum, Harrill Lab (AID 2284011; active = hit-call score of the fitted dose curve at least 0.9, where 1 is the maximum; inactive = score below 0.9). Put shortly: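 High-content imaging of CellEvent Caspase 3/7 Green signal follows a six-hour exposure, with eight concentrations per chemical. MCF-7 cells grown in DMEM plus 10% fetal bovine serum; activity fitted in both directions against DMSO.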

The target of assay [10] is PGR (gene 5241) (UniProt P06401). As to the kind of experiment: TOX21_PR_BLA_Followup_Agonist_ratio: Tox21 HEK293 Progesterone Receptor (PR) Agonism Beta-lactamase Follow-Up Assay, Ratio (AID 2283933). Put shortly: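 Ratio-based beta-lactamase reporter signal after 16 hr compound treatment of PR-UAS-bla HEK293T cells at 37C. Substrate loading lasted 2 hr at room temperature.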

Assay [11] is described as follows: TOX21_PR_BLA_Followup_Agonist_viability: Viability Assessment in the Tox21 HEK293 Progesterone Receptor (PR) Agonism Beta-lactamase Follow-Up Assay (AID 2283935).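 Also: signal loss means lower viability so actives are cytotoxic.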 Put shortly:
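Viability is read as CellTiter-Glo luminescence, where loss of signal indicates cytotoxicity. The cells are PR-UAS-bla HEK293T given compounds for 16 hr at 37C and 5% CO2, in the same wells used for the bla readout.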

The target in assay [12] is PGR (gene 5241) (UniProt P06401). As to the kind of experiment: TOX21_PR_LUC_Followup_Agonist: Tox21 HEK293 Progesterone Receptor (PR) Agonism Luciferase Follow-Up Assay (AID 2283937; active = hit-call score of the fitted dose curve at least 0.9, where 1 is the maximum; inactive = score below 0.9). Put shortly: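 In HEK293 cells stably expressing PR-A with a luciferase reporter, compounds were incubated 16 h at 37C, and induced luminescence was quantified with ONE-Glo, multiplexed with cell viability.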

For assay [13] the target is unchanged. The assay is described as follows: TOX21_PR_LUC_Followup_Antagonist: Tox21 HEK293 Progesterone Receptor (PR) Antagonism Luciferase Follow-Up Assay (AID 2283938).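 Also: curve fitted upward as signal gain over DMSO baseline despite antagonist label.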 The gist of the method: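 Luminescence from ONE-Glo was measured 30 min after reagent addition, following 16 h exposure of HEK293-PR-A-luc cells (3,000/well, plated 5 h earlier) to DMSO-dissolved compounds at 37C; DMSO served as baseline.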

A short description of assay [14]: TOX21_PR_LUC_Followup_Antagonist_viability: Viability Assessment in the Tox21 HEK293 Progesterone Receptor (PR) Antagonism Luciferase Follow-Up Assay (AID 2283940). Put shortly: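 Loss of CellTiter-Glo ATP signal indicates cytotoxicity in HEK293-PR-A-luc cells grown in 10% charcoal-stripped FBS medium, seeded 3,000 per well and incubated 16 h with compound at 37C.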

PGR (gene 5241), sequence (P06401 whole entry, looked up): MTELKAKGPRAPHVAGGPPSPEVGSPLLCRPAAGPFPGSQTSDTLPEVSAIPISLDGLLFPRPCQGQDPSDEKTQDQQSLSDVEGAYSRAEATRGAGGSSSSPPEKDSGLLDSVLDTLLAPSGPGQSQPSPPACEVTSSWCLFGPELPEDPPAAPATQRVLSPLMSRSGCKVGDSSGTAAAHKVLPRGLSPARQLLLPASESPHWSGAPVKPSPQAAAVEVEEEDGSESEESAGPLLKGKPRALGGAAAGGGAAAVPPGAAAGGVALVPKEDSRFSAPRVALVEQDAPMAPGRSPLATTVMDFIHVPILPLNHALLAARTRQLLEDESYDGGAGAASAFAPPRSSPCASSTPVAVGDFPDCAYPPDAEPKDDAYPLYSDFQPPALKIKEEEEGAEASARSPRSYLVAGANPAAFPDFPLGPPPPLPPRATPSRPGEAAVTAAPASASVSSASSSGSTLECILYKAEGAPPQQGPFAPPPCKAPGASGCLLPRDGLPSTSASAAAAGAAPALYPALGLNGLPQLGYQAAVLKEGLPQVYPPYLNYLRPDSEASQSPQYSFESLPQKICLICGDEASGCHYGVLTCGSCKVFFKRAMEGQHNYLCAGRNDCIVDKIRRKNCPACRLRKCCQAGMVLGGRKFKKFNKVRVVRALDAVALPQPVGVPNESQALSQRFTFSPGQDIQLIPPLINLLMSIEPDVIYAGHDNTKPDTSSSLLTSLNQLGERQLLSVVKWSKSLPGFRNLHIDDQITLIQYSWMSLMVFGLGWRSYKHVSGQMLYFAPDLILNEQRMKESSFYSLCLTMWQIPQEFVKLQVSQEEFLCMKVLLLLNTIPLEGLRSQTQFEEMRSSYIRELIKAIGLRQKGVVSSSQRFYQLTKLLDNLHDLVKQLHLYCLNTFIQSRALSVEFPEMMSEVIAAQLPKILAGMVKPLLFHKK
Cellular tumor antigen p53 (Homo sapiens), sequence (P04637 whole entry, looked up): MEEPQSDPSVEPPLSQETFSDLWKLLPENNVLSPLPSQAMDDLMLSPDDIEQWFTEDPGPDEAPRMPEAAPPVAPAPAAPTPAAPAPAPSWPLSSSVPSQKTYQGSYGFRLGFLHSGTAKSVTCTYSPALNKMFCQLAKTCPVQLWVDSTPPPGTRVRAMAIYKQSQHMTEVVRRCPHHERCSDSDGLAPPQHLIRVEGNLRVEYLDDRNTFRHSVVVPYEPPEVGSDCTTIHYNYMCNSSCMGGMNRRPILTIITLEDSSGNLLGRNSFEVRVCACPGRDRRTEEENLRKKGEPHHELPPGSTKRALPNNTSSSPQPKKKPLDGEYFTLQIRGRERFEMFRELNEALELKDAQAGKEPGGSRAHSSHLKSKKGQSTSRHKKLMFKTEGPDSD

As to `CN1CCC(=C2c3ccccc3CC(=O)c3sccc32)CC1`, the result in assay [1] and in [2] was inactive.
On to `CC(C)(C)CC(C)(C)c1ccc(Nc2ccc(C(C)(C)CC(C)(C)C)cc2)cc1`, for which, in assay [3], the result was inactive.
Regarding `Cc1ccc(N)nc1`, the compound was called inactive in assay [3], in assay [4], in assay [5], in [6], in [7] and in [2].
Consider `COc1ccc2c(c1)C(=O)N(CCc1ccc(S(=O)(=O)NC(=O)NC3CCCCC3)cc1)C(=O)C2(C)C`, for which the result in assay [1] and in [2] was inactive.
With `C=C(C)C(=O)OCCOCC`, the call in [3] was inactive.
As for `CCCC(C)CO` (centres undefined), the result in assay [1] and in [2] was inactive.
As to `Nc1nc(NC2CC2)c2ncn([C@H]3C=C[C@@H](CO)C3)c2n1`, the result in assay [3], in assay [4], in [5], in assay [6] and in assay [7] was inactive.
With `CC1(C)CC(O)CC(C)(C)N1`, the outcome in assay [1] and in assay [2] was inactive.
On to `Cc1cccc(C(=O)O)c1[N+](=O)[O-]`, for which the result in [1] and in [2] was inactive.
On to `Cc1ccc2ccccc2c1[N+](=O)[O-]`, for which the result in assay [1] and in assay [2] was inactive.
Regarding `CCCOC(C)=O`, the outcome in assay [3], in [4], in [5], in assay [6] and in [7] was inactive.
In the case of `C[C@](N)(Cc1ccc(O)cc1)C(=O)O`, the compound was called inactive in [3], in assay [4], in assay [5], in [6] and in [7].
For `CC(C)(O)CCC(C)(C)O`, the compound was classed as inactive in [3], in assay [4], in assay [5], in assay [6] and in assay [7].
Turning to `COc1cc2c(cc1OC)C(C(C(=O)N(CCc1ccc(OC)c(OC)c1OC)CCc1ccc(OC)c(OC)c1OC)c1ccccc1)=NCC2` (centres undefined), the compound was classed as inactive in assay [3], in assay [4], in assay [5], in assay [6], in assay [7] and in assay [2].
For `CCOC(=O)C(Br)c1ccccc1` (centres undefined), the result in assay [1] and in assay [2] was inactive.
Consider `CCCOC(=O)c1ccc(N)cc1`, for which the outcome in assay [1] and in assay [2] was inactive.
For `CCN1CCCC1CNC(=O)c1cc(S(N)(=O)=O)ccc1OC` (centres undefined), the outcome in [1], in assay [7], in [2], in assay [8] and in [9] was inactive.
With `CCOc1ccccc1N`, the result in assay [1] and in assay [2] was inactive.
`O=[N+]([O-])c1cc([N+](=O)[O-])c2ccc(S(=O)(=O)O)cc2c1O`: the compound was classed as inactive in assay [3].
With `CCN1CCN(C(=O)N[C@@H](C(=O)N[C@@H]2C(=O)N3C(C(=O)O)=C(CSc4nnnn4C)CS[C@H]23)c2ccc(O)cc2)C(=O)C1=O`, the result in assay [1] and in [2] was inactive.
Turning to `O[C@@H]1CO[C@H]2[C@@H]1OC[C@@H]2O`, the AC50 in [3] is 43.1 µM (active). Besides, the result in [4], in [5], in [6], in assay [7] and in assay [2] was inactive.
Regarding `FC(F)(F)C(Cl)(Cl)Cl`, the result in [1], in assay [7] and in [2] was inactive.
As for `c1cnc2cc3c(cc2n1)C1CNCC3C1`, the outcome in assay [1] and in [2] was inactive.
On to `Cc1cc(O)c(Cl)cc1C`, for which the call in assay [3], in assay [4], in assay [5], in [6] and in assay [7] was inactive.
Take `Cc1ccc(Cl)cc1Cl`: the compound was called inactive in assay [3] and in assay [4].
Take `CC1(c2ccccc2)OC(C(=O)O)=CC1=O` (centres undefined): the outcome in assay [1] and in assay [2] was inactive.
For `CC(C)(CCC(=O)O)C(=O)O`, the result in assay [1], in assay [7] and in assay [2] was inactive.
With `CCCCNC(=O)NCCCC`, the call in assay [3], in [4], in assay [5], in assay [6], in assay [7] and in assay [2] was inactive.
For `NC(=O)C1(N2CCCCC2)CCN(CCCC(=O)c2ccc(F)cc2)CC1`, in assay [3], the AC50 is 36.2 µM (active). Besides, the outcome in [4], in [5] and in assay [6] was inactive.
For `CN1CC[C@H](c2c(O)cc(O)c3c(=O)cc(-c4ccccc4Cl)oc23)[C@H](O)C1`, the outcome (in assay [1]; in [2]; with PGR (gene 5241) [10]; in [11]; in the assay with PGR (gene 5241) [12]; in assay [14]) was inactive. For the same compound, in the assay with PGR (gene 5241) [13], the AC50 was 565 nM (active).
As to `Cc1ccccc1C(=O)Nc1ccc(C(=O)N2CCCC(O)c3cc(Cl)ccc32)c(C)c1` (centres undefined), the compound was called inactive in assay [3], in assay [4], in assay [6] and in [7].
Regarding `NCCCC(O)(P(=O)(O)O)P(=O)(O)O`, the result in [3], in assay [4], in assay [6] and in assay [7] was inactive.
Take `N[C@H]1CN(c2c(F)cc3c(=O)c(C(=O)O)cn(C4C[C@H]4F)c3c2Cl)CC12CC2` (some centres undefined): the compound was classed as inactive in assay [3], in assay [4], in assay [5], in assay [7] and in [2].
As to `O=c1oc2c(O)c(O)cc3c(=O)oc4c(O)c(O)cc1c4c23`, the result in [3], in [4] and in [6] was inactive.
`O=C1N=C2SCCN2C(=O)C1Cc1ccc(Cl)cc1` (centres undefined): the outcome in assay [3], in [5] and in [7] was inactive.
Consider `CC(=O)OCC(=O)[C@@]1(O)CC[C@H]2[C@@H]3C[C@H](C)C4=CC(=O)C=C[C@]4(C)[C@H]3[C@@H](O)C[C@@]21C`, for which the outcome in assay [3], in assay [5], in assay [6] and in assay [2] was inactive.
For the compound `Nc1ccc(C(=O)NCC(=O)O)cc1`, the outcome in [3], in assay [4], in [6], in assay [7] and in assay [2] was inactive.
Consider `C=CCSSCCC`, for which the call in [3] and in assay [5] was inactive.
As for `CC(C)(CCl)c1ccccc1`, the call in [3], in assay [5], in [6], in assay [7] and in assay [2] was inactive.
As for `O=C(O)c1ccc(NC(=O)[C@H](Cc2ccc(O)cc2)NC(=O)c2ccccc2)cc1`, the result in assay [3], in assay [4], in [5], in [7] and in [2] was inactive.
Take `CO[C@H]1O[C@@H]2O[C@@]3(C)CC[C@H]4[C@H](C)CC[C@@H]([C@H]1C)[C@@]24OO3`: the compound was called inactive in assay [3], in [4], in assay [6], in assay [7] and in assay [2].
For the compound `CC(=O)c1cnccn1`, the call in assay [3], in assay [4], in assay [6] and in assay [2] was inactive.
Consider `Cc1cc([N+](=O)[O-])ccc1N`, for which the compound was classed as inactive in [3], in [4], in [5], in assay [6] and in assay [2].
